Data as given in PubChem BioAssay (Tox21).
Records with an inconclusive call do not appear. Where a call stands in place of a potency, no number is given. Activity calls are given as the source filed them. Calls come from the whole dose curve; as a rule, active = well fitted activation curve with a large enough effect in the signal ratio in the repeat runs (not every such curve was filed as active); inconclusive = weak or mixed curves, or effect the other way; inactive = no such curve, though single readings can be large or run the other way; the % refers to the signal ratio.

Assay: qHTS assay for small molecule agonists of the antioxidant response element (ARE) signaling pathway (AID 743202)
Settings: HepG2 ARE-bla reporter, beta-lactamase FRET, 16 h; series mostly up to 73.3 µM
Description: U.S. Tox21 Program National Center for Advancing Translational Sciences [NCATS] NIH Chemical Genomics Center [NCGC] U.S. Environmental Protection Agency [EPA] National Institutes of Environmental Health Sciences [NIEHS] National Toxicology Program [NTP] U.S. Food and Drug Administration [FDA] Tox21 Assay Overview: Oxidative stress has been implicated in the pathogenesis of a variety of diseases ranging from cancer to neurodegeneration. The antioxidant response element (ARE) signaling pathway plays an important role in the amelioration of oxidative stress. The CellSensor ARE-bla HepG2 cell line (Invitrogen) can be used for analyzing the Nrf2/antioxidant response signaling pathway. Nrf2 (NF-E2-related factor 2) and Nrf1 are transcription factors that bind to AREs and activate these genes. The CellSensor ARE-bla Hep G2 cell line contains a beta-lactamase reporter gene under control of the Antioxidant Response Element (ARE) stably integrated into HepG2 cells. The activation of the report gene under culture conditions can be detected by fluorescence intensity. This cell line has been used to screen the Tox21 10K compound library to identify agonists that induce oxidative stress.
Tox21 Assay Protocol Summary: The ARE-bla cells were dispensed at 2,000 cells/5 ul/well in 1536-well black wall/clear bottom plates using a Multidrop dispenser. After the assay plates were incubated at a 37 C/5% CO2 incubator for 5 hours, 23 nL of compounds dissolved in DMSO, positive controls or DMSO only was transferred to the assay plate by a pin tool. The plates were incubated at 37 C for 16 hours. After 1 uL of LiveBLAzer B/G FRET substrate was added using a Flying Reagent Dispenser, the plates were incubated at room temperature for 2 hours, and fluorescence intensity was measured by an Envision plate reader.
Potency is the fitted concentration of half-maximal effect.

| Compound | Potency |
| --- | --- |
| O=C(Cl)c1cccc([N+](=O)[O-])c1 | inactive |
| CCCCNc1cc(C(=O)O)cc(S(N)(=O)=O)c1Oc1ccccc1 | inactive |
| Cc1c[nH]c(=S)[nH]c1=O | inactive |
| CC(=O)Oc1cc(C(C)C)c(OCCN(C)C)cc1C | inactive |
| CCCC(CCC)(C(=O)OCC)C(=O)OCC | inactive |
| Cc1c(C(=O)NCCO)[n+](=O)c2ccccc2n1[O-] | inactive |
| O=CCCc1ccccc1 | inactive |
| CC(=O)O[C@H]1CC[C@@]2(C)C(=CC[C@@H]3[C@@H]2CC[C@]2(C)C(C(C)=O)=CC[C@@H]32)C1 | 23.7 µM (active) |
| O=C1CCCCCCCCCCC(=O)OCCO1 | inactive |
| CC(C)C(=O)OC/C=C/c1ccccc1 | inactive |
| CCc1cc(Cl)c(OC)c(C(=O)NC[C@@H]2CCCN2CC)c1O | inactive |
| C1CCOC1 | inactive |
| CN1[C@@H]2CC[C@H]1CC(OC(=O)c1c[nH]c3ccccc13)C2 (stereo not given in full) | inactive |
| CC(C)C[C@H](NC(=O)OCC1c2ccccc2-c2ccccc21)C(=O)O | inactive |
| CCOc1ccc(NS(=O)(=O)c2ccc(N)cc2)nn1 | inactive |
| Nc1cccc(S(=O)(=O)O)c1 | inactive |
| O=C1CCN(c2ccccc2)N1 | inactive |
| CC(C)C(=O)OCC(C)(C)C(O)C(C)C (stereo not given) | inactive |
| OCCN(CCO)c1ccccc1 | inactive |
| O=C(C(Cl)Cl)N1CCOC12CCCCC2 | 34.4 µM (active) |

| Compound | Potency |
| --- | --- |
| CC(C)O | inactive |
| COc1cc(Cl)ccc1Cl | inactive |
| CCCCCOc1ccc(C2SC(=O)NC2=O)cc1OCC (stereo not given) | inactive |
| NNS(=O)(=O)c1ccc(Oc2ccc(S(=O)(=O)NN)cc2)cc1 | inactive |
| CCCCN1C[C@H](O)[C@@H](O)[C@H](O)[C@H]1CO | inactive |
| CC(CNC1CCCCC1)OC(=O)c1ccccc1 (stereo not given) | inactive |
| CC1=C(O)C(=O)OC1C (stereo not given) | inactive |
| O=C1CCCCC1C1CCCCC1 (stereo not given) | inactive |
| CN1CCN(c2c(F)cc3c(=O)c(C(=O)O)cn(CCF)c3c2F)CC1 | inactive |
| CC(C)NCC(O)COc1ccc(CCOCC2CC2)cc1 (stereo not given) | inactive |
| CN1CCN(C2=Nc3ccccc3Oc3ccc(Cl)cc32)CC1 | inactive |
| CCOc1ccccc1N | inactive |
| CCCCCCCCCCCCCCCCOP(=O)([O-])OCC[N+](C)(C)C | inactive |
| C=CCCC=C | inactive |
| CCCCC1CCC(=O)O1 (stereo not given) | inactive |
| CCCCCCCCCC#N | inactive |
| N#CSCC(=O)O | inactive |
| COc1cc(C)ccc1C(C)C | inactive |
| C=CCCCCCCCCO | inactive |
| CC(C)c1ccccc1 | inactive |
